This is a sample that favours compounds with a hit; in the whole collection about 4.4% have one here.
Cav3 T inh = Cav3.2 calcium influx blockers – cell-based, Fluo-4 calcium fluorescence, FDSS, MLSMR library, primary screen | Cav3.2-expressing cells; stronger effect = lower value | B-score at 10 µM | actives 4% (n = 100,000);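 active = single-dose well whose peak fluorescence ratio is a statistical outlier from its plate by either plate-standardised score or position-corrected B-score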
IL1B NFkB inh = inhibitors of IL-1B driven NFkB p65 nuclear import, primary screen, imaging, HUVEC, IL-1B stimulus, high-content imaging | inhibition, % at 2 µM | actives 0.43% (n = 94,000) | AID 796, 2007 | HUVEC IL-1B NFkB p65 nuclear translocation imaging;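 active = inhibition above about 30% together with a positive call from visual inspection of the well image, limit read from the data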;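 note: nuclear over cytoplasmic p65 intensity ratio measured by imaging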
NFkB transloc pot = enhancers of NFkB p65 translocation in HUVEC – imaging, IL-1B stimulus, high-content imaging, primary screen. HUVEC IL-1B NFkB p65 nuclear translocation imaging. activation, % at 2 µM. actives 0.3% (n = 94,000);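 active = activation above 40%, about the mean plus 3 SD, also judged a hit on visual image review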;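 note: percent activation is computed from the nuclear over cytoplasmic p65 intensity ratio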
HUVEC tox IL1B = cytotoxicity in IL-1B stimulated HUVEC, primary screen, cytotoxicity control for IL-1B NFkB translocation project, imaging, Hoechst nuclear count, IL-1B stimulus; actives 0.41% (n = 94,000); cell count reduction, % at 2 µM; HUVEC cell count loss;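 active = cell count reduction more than 3 SD above the screen-wide mean, cut at about 70% in these data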
Numbers stand for hits.

What do the screens show for `CCOC(=O)C(NC(=O)c1ccccc1OCC)(Nc1ncccn1)C(F)(F)F` (stereo not drawn)?
Cav3 T inh: inactive; IL1B NFkB inh: inactive; NFkB transloc pot: inactive; HUVEC tox IL1B: inactive

What do the screens show for `Cc1ccc(C2c3c(oc4ccccc4c3=O)C(=O)N2c2nnc(C(C)C)s2)o1` (stereo not drawn)?
Cav3 T inh: inactive

How did Cc1cc(C(=O)OCC(=O)N2CCN(c3ccccc3)CC2)c2ccccc2n1 do in these assays?
Cav3 T inh: inactive; IL1B NFkB inh: inactive; NFkB transloc pot: inactive; HUVEC tox IL1B: inactive

What do the screens show for `NCC1CCC(C(=O)Oc2ccc(CCC(=O)O)cc2)CC1` (stereo not drawn)?
Cav3 T inh: inactive

How did Cn1nc(C(F)(F)F)c(/C=N/OC(=O)c2ccccc2Cl)c1SCc1ccc(Cl)cc1 do in these assays?
Cav3 T inh: -5; IL1B NFkB inh: inactive; NFkB transloc pot: inactive; HUVEC tox IL1B: inactive

What do the screens show for `CCCn1c(CNc2ccc(Br)cc2)nc2ccccc21`?
Cav3 T inh: -5.3; IL1B NFkB inh: inactive; NFkB transloc pot: inactive; HUVEC tox IL1B: inactive

How did COc1ccc(N=C2S/C(=C\c3ccc(N4CCOCC4)o3)C(=O)N2CCc2c[nH]c3ccccc23)cc1 do in these assays?
Cav3 T inh: inactive; IL1B NFkB inh: 48; NFkB transloc pot: inactive; HUVEC tox IL1B: inactive

What do the screens show for `CC(C)(C)CC(=O)N1CCC(c2nc3c(nnn3Cc3c(F)cccc3Cl)c(=O)[nH]2)CC1`?
Cav3 T inh: inactive; IL1B NFkB inh: inactive; NFkB transloc pot: inactive; HUVEC tox IL1B: inactive

Results for Cc1cccc(-n2c(SCC(=O)NC3CCCC3)nnc2-c2ccoc2C)c1 ?
Cav3 T inh: inactive; IL1B NFkB inh: inactive; NFkB transloc pot: inactive; HUVEC tox IL1B: inactive

What do the screens show for `COc1ccc(Nc2nnc(-c3ccc(N4CCOCC4)c([N+](=O)[O-])c3)c3ccccc23)cc1`?
Cav3 T inh: inactive; IL1B NFkB inh: inactive; NFkB transloc pot: inactive; HUVEC tox IL1B: inactive

Results for O=C(NCC1CCN(c2ccc(S(=O)(=O)N3CCOCC3)cc2)CC1)c1ccc(Cl)cc1 ?
Cav3 T inh: -5.4

Results for O=C(COc1ccc(S(=O)(=O)Nc2ccccc2)cc1)N1CCOCC1 ?
IL1B NFkB inh: inactive; NFkB transloc pot: inactive; HUVEC tox IL1B: inactive

Results for CCOC(=O)N1CCC(NC(=O)CN2C(=O)CSc3ncccc32)CC1 ?
Cav3 T inh: inactive

What do the screens show for `CCN(CC)S(=O)(=O)c1cccc(C(=O)Nc2cccc(C)c2)c1`?
Cav3 T inh: inactive; IL1B NFkB inh: inactive; NFkB transloc pot: inactive; HUVEC tox IL1B: inactive

How did O=C(Nc1c(-c2ccccc2)nc2ccccn12)c1ccco1 do in these assays?
Cav3 T inh: inactive; IL1B NFkB inh: inactive; NFkB transloc pot: inactive; HUVEC tox IL1B: 94

Results for CCCC(=O)N=C1SC2CS(=O)(=O)CC2N1c1ccc(CC)cc1 (stereo not drawn) ?
IL1B NFkB inh: inactive; NFkB transloc pot: inactive; HUVEC tox IL1B: inactive

How did COc1ccccc1C1(O)CC2CCC(C1)N2S(=O)(=O)c1ccc(C(C)=O)cc1 (stereo not drawn) do in these assays?
Cav3 T inh: inactive; IL1B NFkB inh: inactive; NFkB transloc pot: inactive; HUVEC tox IL1B: inactive

Results for Cc1ccc(C(=O)NCc2ccc3c(c2)OCO3)cc1S(=O)(=O)N1CCCCC1 ?
Cav3 T inh: -7.43; IL1B NFkB inh: inactive; NFkB transloc pot: inactive; HUVEC tox IL1B: inactive

Results for O=C(NC1CCCC1)c1ccc(S(=O)(=O)N2CCOCC2)cc1 ?
Cav3 T inh: inactive; IL1B NFkB inh: inactive; NFkB transloc pot: inactive; HUVEC tox IL1B: inactive

Results for CN(C)/C=c1\sc2c(C#N)cc(C(=O)c3ccc(Br)cc3)n2c1=O ?
Cav3 T inh: -6.9

Results for CCC(c1c(C)[nH]oc1=O)c1c(C)[nH]oc1=O ?
Cav3 T inh: inactive; IL1B NFkB inh: inactive; NFkB transloc pot: inactive; HUVEC tox IL1B: inactive

What do the screens show for `O=C(Nc1nc(-c2ccccc2)cs1)C1c2ccccc2Oc2ccccc21`?
Cav3 T inh: -5.2; IL1B NFkB inh: inactive; NFkB transloc pot: inactive; HUVEC tox IL1B: inactive

What do the screens show for `O=C(c1cc(C2CC2)nc2ccc(Br)cc12)N1N=C(C(F)F)CC1(O)C(F)F` (stereo not drawn)?
Cav3 T inh: -7.5; IL1B NFkB inh: inactive; NFkB transloc pot: inactive; HUVEC tox IL1B: inactive

Results for CCOCCCNC(=O)CCCOc1ccccc1 ?
Cav3 T inh: inactive; IL1B NFkB inh: inactive; NFkB transloc pot: inactive; HUVEC tox IL1B: inactive

Assay outcomes deposited in PubChem BioAssay by several laboratories.
